From PubChem BioAssay AID588763 (NMMLSC, 2011)
Measured potencies and affinities stand elsewhere. Calls of active or inactive are those of the source. No rule for the calls is given here.

target: Beta-2 adrenergic receptor (Homo sapiens) (UniProt P07550); assay: beta2AR agonists driving receptor internalization, dose response, cell-based, FAP fluorogen, flow cytometry, cherry pick 1 (AID 588763); details: AM2.2-beta2AR cells, 90 min; series mostly up to 33 µM
Sequence (P07550 whole entry, looked up): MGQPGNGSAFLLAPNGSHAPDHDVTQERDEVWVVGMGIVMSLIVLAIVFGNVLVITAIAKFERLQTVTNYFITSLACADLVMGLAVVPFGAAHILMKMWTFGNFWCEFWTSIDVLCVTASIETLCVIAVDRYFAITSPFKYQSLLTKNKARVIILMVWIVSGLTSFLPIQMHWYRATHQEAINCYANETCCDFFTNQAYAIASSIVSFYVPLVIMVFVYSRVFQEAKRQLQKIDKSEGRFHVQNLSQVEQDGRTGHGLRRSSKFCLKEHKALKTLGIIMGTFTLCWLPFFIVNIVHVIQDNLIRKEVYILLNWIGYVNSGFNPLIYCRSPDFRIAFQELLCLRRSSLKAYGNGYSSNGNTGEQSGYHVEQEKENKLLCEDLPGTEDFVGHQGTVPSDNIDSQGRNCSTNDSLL

| SMILES | outcome |
| --- | --- |
| CC(CCc1ccccc1)NC(C)C(O)c1ccc(O)cc1 (stereo not drawn) | inactive |
| COc1ccc(C(O)CNC(C)C)c(F)c1OC (stereo not drawn) | inactive |
| COc1ccc(OC)c([C@@H](O)[C@H](C)NC(C)(C)C)c1 | inactive |
| CCNCC(O)c1cccc(O)c1 (stereo not drawn) | inactive |
| CC(NCc1ccc(Cl)c(Cl)c1)C(O)c1ccccc1 (stereo not drawn) | inactive |
| COc1cc(C(O)CNC(C)C)cc(F)c1OC (stereo not drawn) | inactive |
| COc1ccc(OC)c(C(O)C2CCCCN2)c1 (stereo not drawn) | inactive |
| COc1ccc(OC)c2c1CCC1NCCOC21 (stereo not drawn) | inactive |
